# In the supplement of paper PMC6555819:
# Key:
# Experiment in all cases: PBM binding z-score (relative to random genomic background probes); higher = stronger binding; sequences stand for … in GC…GCGATTGACAGCGTAGAATGAAGG
# [1] = tested on: FXR:RXRa (NR concentration 270 nM, RXRa partner concentration 90 nM)
# Procedure, shortened: (§1)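 Ligand-free nuclear receptor dimers were bound for 1 h to custom Agilent 4×180K protein-binding microarrays. Detection used antibodies against each partner (one per run). Binding z-scores rest on regression-normalized fluorescence, with random background probes as the reference.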
# [2] = tested on: LXRa:RXRa (NR concentration 270 nM, RXRa partner concentration 90 nM)
# Procedure, shortened: as §1
# [3] = tested on: LXRa homodimer (NR concentration 270 nM)
# Procedure, shortened: as §1
# [4] = tested on: LXRb:RXRa (NR concentration 270 nM, RXRa partner concentration 90 nM)
# Procedure, shortened: as §1
# [5] = tested on: LXRb homodimer (NR concentration 270 nM)
# Procedure, shortened: as §1
# [6] = tested on: PPARa:RXRa (NR concentration 270 nM, RXRa partner concentration 90 nM)
# Procedure, shortened: as §1
# [7] = tested on: PPARg:RXRa (NR concentration 180 nM, RXRa partner concentration 90 nM)
# Procedure, shortened: as §1
# [8] = tested on: PPARg:RXRa 270nM:90nM, anti-RXR (NR concentration 270 nM, RXRa partner concentration 90 nM)
# Procedure, shortened: as §1
# [9] = tested on: PPARg:RXRa 30nM:10nM, anti-RXR (NR concentration 30 nM, RXRa partner concentration 10 nM)
# Procedure, shortened: as §1
# [10] = tested on: PPARg:RXRa 90nM:30nM, anti-RXR (NR concentration 90 nM, RXRa partner concentration 30 nM)
# Procedure, shortened: as §1
Sequence,PBM binding z-score [1],PBM binding z-score [2],PBM binding z-score [3],PBM binding z-score [4],PBM binding z-score [5],PBM binding z-score [6],PBM binding z-score [7],PBM binding z-score [8],PBM binding z-score [9],PBM binding z-score [10]
CCTATTAGTTGACCATAATGGCAACCGAAGCTCG,0.282,0.486,0.78,0.483,1.03,0.289,0.468,-0.0519,-0.187,0.0677
CGTCCAAAGTCAATGCTAGGTCAGTGAAAGCATT,0.216,0.789,0.816,0.482,-0.125,0.696,-0.177,-0.216,-0.538,-0.284
ATTCAAAGTTCATCTAGGTAACGTAAGATATGCT,6.71,6.24,6.17,3.99,2.84,4.52,4.18,4.51,1.84,3.39
CCTATTAGTTGACCATACGGGCAACCGAAGCTCG,0.382,0.294,0.419,0.323,0.519,-0.224,0.305,-0.0431,-0.298,-0.186
GCGACTGGGGCATAGCAGGTTACCATAAGGTTGG,0.397,0.135,-0.575,0.25,-0.915,1.2,1.02,0.684,-0.371,0.318
ACTTGTTGGTCAGCTGAGGTCACACACAATTCGG,3.37,3.31,2.13,3.51,0.632,3.79,1.8,2.46,0.673,1.95
ACTAGCAGGCCAAGTTTGTGTCACTCAAACAAAG,-0.566,-0.667,-0.358,-0.814,-0.886,-0.219,-0.46,-0.574,-0.538,-0.746
ATACCAAGGTGATCGGGAGGTCGTTGATACTAAC,1.36,0.921,0.848,1.34,0.329,1.55,0.591,0.404,0.193,0.12
TCACATAGGTAAACAGGTGAAAGTCCGTAAGTTA,0.14,0.698,0.285,0.803,-0.368,2.06,1.27,2.75,3.62,3.11
TAGCCTAGGTCAGATTGGGCCAGTATACGCTATA,2.65,1.25,-0.472,0.995,-0.0361,1.43,0.564,0.735,-0.437,-0.114
TCATATAGGTAAACACGTGAAAGTCCGTAAGTTA,0.505,0.566,0.235,0.56,0.236,1.33,1.16,2.12,3.63,2.89
ATCTCTAGGTAACAAGTTCAGTTAAAGAGAGGAC,0.755,0.963,0.655,0.642,0.936,1.62,1.48,2.05,0.996,1.57
CCTATTAGTTGACCATAAAGGCAACCGAAGCTCG,0.384,0.566,0.992,0.76,0.816,-0.0568,0.377,0.275,0.147,0.00767
ACTAGTTGGTTAGCTGAGGTCACACACAATTCGG,2.92,3.56,3.63,3.49,0.944,3.95,1.63,2.35,0.884,1.41
CCTAGCAGGCCAGGGCCACTCAAGCATTTCGCTT,-0.787,-0.944,-0.625,-1.04,-1.61,-0.638,-0.367,-1.16,-1.24,-1.48
GCTTGTAGTTCAAGGTTAAGAAAGACTAAGCTAA,1.52,2.43,0.162,1.53,-0.369,2.55,0.724,2.09,0.473,1.18
CCTTACGGGTCACTGACAGGATATAGCATTTGGA,5.3,3.68,0.191,3.28,-0.185,5.22,4.58,4.24,1.5,2.88
GATACAGGGTCAGCTAGAGGCCAGATTATGGAAA,4.25,2.85,-0.166,2.68,-0.373,4.42,3.59,3.18,0.899,1.88
CCAGACAAGTGAGAAGGTAACTCAGCCTCGATTA,-0.1,0.185,0.265,0.312,0.105,-0.0657,0.295,-0.204,-0.274,-0.419
CGAACGAGCGCATGAGTTGATAGCAAATGCCGAT,-0.525,-0.575,-0.486,-0.865,-1.12,-1.7,0.405,-0.647,-0.312,-0.44
ACTTACTGGTCAACGAGGTTATAGCACGCGTATA,1.24,1.44,0.897,1.62,0.859,1.88,1.04,1.16,1.29,1.29
CCGACTGGGGCAAGGTTACTATAACGCACAGCCA,0.258,1.52,-0.118,0.79,-0.963,1.59,3.02,2.98,1.03,2.21

Sequence,PBM binding z-score [1],PBM binding z-score [2],PBM binding z-score [3],PBM binding z-score [4],PBM binding z-score [5],PBM binding z-score [6],PBM binding z-score [7],PBM binding z-score [8],PBM binding z-score [9],PBM binding z-score [10]
AGAACGAGGGCAATGATTTGATAGCACGGGTGGC,0.321,0.43,-0.337,0.168,-0.65,1.41,1.57,0.787,0.29,0.557
CCTTCCGGGTCACGAGGTTATAGCACGACGAGCG,5.95,4.51,0.67,3.92,0.139,5.88,7.46,6.88,3.82,6
AGAATGTGGTTACCAAAGATCAGGGAAACGCTTG,-0.517,0.7,-0.272,-0.139,-0.442,-0.0504,0.469,0.425,0.333,0.271
CGTCCAAGGTCAGCAGATCAGTGAAAGCGACGTG,5.09,3.1,-0.179,2.21,-0.172,3.95,2.5,2.9,0.511,1.51
ACTAGCAGGCCAAGTTTGGGTCTCTCAAACAAAG,-0.742,-0.825,-0.773,-0.616,-0.908,-0.417,-0.897,-0.524,-1.1,-0.853
TAGCCTAGCTCATGCGGGCCAGTATAGTGTCGGC,-2.69,-1.21,-0.957,-1.4,-1.43,-1.23,-0.395,-1.21,-0.899,-0.925
ATCACTAGGTAACAAGTTCAGTGAAAGAGAGGAC,0.674,0.942,0.705,0.664,0.576,1.94,3.04,3.04,1.14,2.5
GCATATAGCTAATACAAGGTGAAAGTCCGATTGT,-0.158,-0.177,0.202,-0.0693,-0.0357,0.477,0.487,0.425,-0.0371,0.33
CCCACTGGGCCATCAGGTCATTGATATCAACGTT,1.16,1.11,1.5,1.63,-0.17,2.74,2.87,3.57,1.18,2.86
ATTATTAGTTGACTTAGGGCAACCGATACGACGC,0.735,0.64,1.16,0.949,1.32,0.727,1.09,0.586,0.719,0.975
ATCTCTAGGAAAGACTCAGTTCAGTGAAGAACGC,0.193,0.324,0.437,0.164,0.531,-0.385,-0.00135,-0.209,-0.24,-0.119
TCATATAGGTAAAAGCTGAAAGTCGGTGTGGTAA,0.59,0.549,-0.108,0.664,-0.24,1.41,0.589,2.74,3.52,3.25
CCTGCTAGGTAAATGGTCAGCTAAAGCAGCTCGC,-0.299,-0.376,-0.748,-0.628,-0.539,-0.0599,0.476,1.64,0.189,1.31
CCTCGGAGGGCAGAAGGTCAGAGCTGTCCGCTTT,1.58,1.92,-0.356,1.12,-1.06,2.48,0.613,2.48,-0.473,1.44
ATATGTAGGTTAGCTGGGGTCATTTAGACTAGGC,4.36,5.92,3.36,4.92,1.13,5.22,5.68,5.12,2.41,4.22
TTACCAAGCTGAAAGGTCGTTGATGCACGCCTTG,0.616,0.94,-0.316,1.04,-1.11,2.08,1.29,3.29,1.06,2.53
TCATAGAGGTAAATGCTAGGTGAAAGTCCGATCT,0.371,1.08,-0.125,0.395,-0.74,1.24,0.339,1.7,2.66,2.06
ATCGAAAGGTCGAAGGTGAGAATACCCACCCGAA,4.1,3.81,0.0457,2.94,0.451,4.73,4.6,4.93,2.85,4.31
CGTACTAGGTCATCCAGGACAGTGAATACATTGA,4.17,2.58,0.958,2.46,0.292,4.53,6.87,5.33,3.15,5.25
CTCGAAAGGTCGGTTGAGGTGAGTTTACGGATAA,2.83,1.88,0.32,1.63,-0.184,2.69,-9.87e-05,1.12,0.0415,0.508
CGTCCAAGGTCAGTGCTAGGTCAGTGAAAGCATT,4.03,3.44,0.709,2.75,-0.278,3.28,1.44,2.57,0.1,1.31
TGTCAAAGTTCAAAGGTAACGTCAGTATCCACAC,7.51,6.72,4.98,4.84,1.79,5.79,8.85,7.88,5.71,7.79
